# From PubChem BioAssay (EPA / NIEHS)
# Inconclusive results are not listed. More than one record can exist for a structure, and the calls need not agree. The source made the active and inactive calls. The calls were made as follows: active = hit-call score of the fitted dose curve at least 0.9, where 1 is the maximum; inconclusive = response in the unintended direction; inactive = score below 0.9.
# Biological target: rat Monoamine Oxidase, MAO-B, Central (MAOBC), Maob (gene 25750) (UniProt P19643)
# Sequence (P19643 whole entry, looked up): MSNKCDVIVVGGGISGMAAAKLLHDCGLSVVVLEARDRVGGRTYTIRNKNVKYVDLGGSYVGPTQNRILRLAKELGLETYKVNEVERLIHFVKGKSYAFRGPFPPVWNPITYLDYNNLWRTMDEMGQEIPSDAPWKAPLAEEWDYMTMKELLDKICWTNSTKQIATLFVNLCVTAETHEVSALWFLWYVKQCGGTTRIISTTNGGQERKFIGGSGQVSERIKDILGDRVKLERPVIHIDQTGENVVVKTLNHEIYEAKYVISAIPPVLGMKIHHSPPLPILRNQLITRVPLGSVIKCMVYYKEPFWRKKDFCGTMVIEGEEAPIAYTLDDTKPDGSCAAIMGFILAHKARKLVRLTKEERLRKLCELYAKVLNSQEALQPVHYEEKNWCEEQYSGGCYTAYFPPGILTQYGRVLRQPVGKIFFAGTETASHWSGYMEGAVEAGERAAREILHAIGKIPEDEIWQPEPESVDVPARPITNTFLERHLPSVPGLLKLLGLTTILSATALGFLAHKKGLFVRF
# Experiment: NVS_ENZ_rMAOBC: NovaScreen (NVS) Enzymatic Assay for rat Monoamine Oxidase, MAO-B, Central (MAOBC) (AID 2283238)
# Method: NVS_ENZ_rMAOBC is a biochemical, single-readout assay that uses extracted gene-proteins from Rat brain in a tissue-based cell-free assay. Measurements were taken 1.17 hours after chemical dosing in a 96-well plate.NVS_ENZ_rMAOBC is one of one assay component(s) measured or calculated from the NVS_ENZ_rMAOBC assay. It is designed to make measurements of enzyme activity, a form of enzyme reporter, as detected with scintillation counting signals by Lysate-based radiodetection technology.Data from the assay component NVS_ENZ_rMAOBC was analyzed into 1 assay endpoint. This assay endpoint, NVS_ENZ_rMAOBC, was analyzed in the positive analysis fitting direction relative to DMSO as the negative control and baseline of activity. Using a type of enzyme reporter, loss-of-signal activity can be used to understand changes in the enzymatic activity as they relate to the gene Maob. Furthermore, this assay endpoint can be referred to as a primary readout, because this assay has produced multiple assay endpoints where this one serves a enzymatic activity function. To generalize the intended target to other relatable targets, this assay endpoint is annotated to the oxidoreductase intended target family, where the subfamily is monoamine oxidase.
# Binding assays used specific radioligands (tritiated, iodinated) with non-radioactive competitive displacement ligands in agonist or antagonist protocols (as indicated) and various reference compounds and inhibitors to titrate specific binding to receptors and transporters. Most enzyme assays (CYPs, kinases, phosphatases, proteases, HDACs) used recombinant protein and specific substrates (fluorescence mostly, some colorimetric and radioactive) and inhibitors, followed by a biochemical separation of substrate and product. All assays for the biochemical HTS were initially run in duplicate at a single concentration (10 uM for CYP450 assays and 25 uM for all others). Assay-chemical combinations meeting a pre-defined threshold (e.g., 30% inhibition and other criteria defined below) were then run in singleton concentration-response format with maximum concentration of 20 uM for CYPs and 50 uM for all others. Each assay was run with positive and negative controls, and concurrent controls on every plate. The follow-up (secondary) screen tested active chemical-pairs in concentration series, as well as a few additional assays not tested in the primary screen, some selected negative inactives, and several cases re-run in the concentration series for confirmatory purposes.
Compound,AC50,outcome
c1ccc(C(O[C@@H]2CCCN(CCc3ccc4c(c3)OCO4)C2)c2ccccc2)cc1,14.9 µM (active),–
O=C(O)Cc1cc(I)c(Oc2cc(I)c(O)c(I)c2)c(I)c1,–,inactive
CCc1ccc(CCOc2ccc(CC3SC(=O)NC3=O)cc2)nc1 (stereo not given),6 µM (active),–
COc1ccc([N+](=O)[O-])cc1N,25 µM (active),–
c1ccc2ncccc2c1,–,inactive
CCCCCCCCOC(=O)c1cc(O)c(O)c(O)c1,–,inactive
COc1ccc(S(=O)(=O)N2C(=O)[C@@](c3ccccc3OC)(N3C[C@H](O)C[C@H]3C(=O)N(C)C)c3cc(Cl)ccc32)c(OC)c1,–,inactive
COc1ccc(OC(F)(F)F)cc1CN[C@H]1CCCN[C@H]1c1ccccc1,–,inactive
Oc1ccc2c(c1)-c1ccccc1C2,19.6 µM (active),–
CCOC(=O)C(C)Oc1ccc(Oc2nc3ccc(Cl)cc3o2)cc1 (stereo not given),–,inactive
O=C(NS(=O)(=O)/C=C/c1cccs1)c1ccc(F)cc1Br,–,inactive
Cc1cccc(C)c1O,–,inactive
CSC(=O)c1cccc2nnsc12,25 µM (active),–
Fc1ccccc1[C@@H](F)COC1CCC(Nc2ncnc3[nH]ncc23)CC1 (stereo not given in full),18.6 µM (active),–
NC(=O)N(O)[C@@H]1COc2cc(OCc3ccccc3)ccc21,12.2 µM (active),–
c1ccc2n[nH]nc2c1,25 µM (active),inactive
CCc1cc(SCc2sc(-c3ccc(C(F)(F)F)cc3)nc2CN2CCN(c3ccc(OC)cc3)CC2)ccc1OCC(=O)O,15 µM (active),–
O=C(c1ccc(O)cc1O)c1ccc(O)cc1O,12.9 µM (active),–
O=C1c2ccccc2C(=O)N1CCc1noc(-c2ccc(CN3CCCCCC3)s2)n1,12.5 µM (active),–
O=C(N[C@@H](Cc1ccccc1)[C@@H](O)C(=O)N1C[C@@H](O)[C@@H](O)C1)c1cc2cc(Cl)ccc2[nH]1,–,inactive

Compound,AC50,outcome
Cc1c(C)c2c(c(C)c1O)CCC(C)(COc1ccc(CC3SC(=O)NC3=O)cc1)O2 (stereo not given),25 µM (active),–
CCOC(=O)c1ccc(O)cc1,–,inactive
Nc1ccc2c(c1)C(=O)c1ccccc1C2=O,–,inactive
CC1(C)CC(N=C=O)CC(C)(CN=C=O)C1 (stereo not given),–,inactive
C=CN1CCCC1=O,–,inactive
CCCCCC(C)OC(=O)COc1ccc(Cl)c2cccnc12 (stereo not given),–,inactive
NCc1cccc(C2CCN(C(=O)c3ccc(C#Cc4ccccc4F)o3)CC2)c1,11.2 µM (active),–
CCCOC(=O)c1cc(O)c(O)c(O)c1,–,inactive
CC/C(=C\C(=N/O)C(N)=O)C(C)[N+](=O)[O-] (stereo not given),37.8 µM (active),–
O=C(O)c1cccc(C[C@@H]2COc3ccc(OCc4nc5cc(F)ccc5s4)cc3[C@@H]2O)c1,17.8 µM (active),–
CCOC(=O)c1ccc(C2CCC(NC[C@H](O)COc3ccc(O)c(NS(C)(=O)=O)c3)CC2)cc1 (stereo not given in full),10.2 µM (active),–
O=[N+]([O-])c1ccc(O)cc1,18.1 µM (active),–
CN(C)C(=O)Nc1ccc(Cl)c(Cl)c1,–,inactive
CCN(CC)CCOc1ccc(C(=C(Cl)c2ccccc2)c2ccccc2)cc1,12.4 µM (active) [middle of 4 runs],–
Cc1ccc([N+](=O)[O-])cc1N,14.7 µM (active),–
CCCCC(CC)CN1C(=O)C2C3C=CC(C3)C2C1=O (stereo not given),–,inactive
N[C@@H](Cc1cc(I)c(Oc2ccc(O)c(I)c2)c(I)c1)C(=O)O,–,inactive
O=c1ccc2ccccc2o1,12.5 µM (active),–
CCOC(=O)[C@H](C)Oc1ccc(Oc2nc3ccc(Cl)cc3o2)cc1,1.57 µM (active),–
